{"source": "the supplement of paper PMC7695840", "key": {"[1]": {"test_system": "Staphylococcus aureus MW2 delta-mecA (mecA-)", "assay": "normalized GFP fluorescence (growth of mecA- strain) (fraction of control range); higher = more growth of mecA- strain", "conditions": "compound concentration: 150 uM; cefoxitin: subinhibitory; fluorescent label: GFP", "in_short": "(§1)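 Pre-induced S. aureus MW2 mecA+ (DsRed) and ΔmecA (GFP) cells were mixed 1:1 in LB with a daily-set subinhibitory cefoxitin dose. They were dispensed at 5 µL/well onto 150 μM compound (1.5% DMSO) in 1536-well plates, single replicate. Growth was 20 h at 37 °C, 90% humidity, unshaken, and DsRed (540/590) and GFP (485/520) were then read. Each channel was scaled per plate between the medians of the single-strain controls. Plates with high No Treatment ratios and rows with DsRed/GFP >10 were excluded.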"}, "[2]": {"test_system": "Staphylococcus aureus MW2 (mecA+)", "assay": "normalized DsRed fluorescence (growth of mecA+ strain) (fraction of control range); higher = more growth of mecA+ strain", "conditions": "compound concentration: 150 uM; cefoxitin: subinhibitory; fluorescent label: DsRed", "in_short": "as §1"}}, "note": "Counter-ions that a name gives are not always drawn.", "data": [{"smiles": "NC(=O)c1ccccc1O", "values": [{"measurement": "normalized GFP fluorescence", "setting": "[1]", "result": 0.52}, {"measurement": "normalized DsRed fluorescence", "setting": "[2]", "result": 0.666}]}, {"smiles": "Cc1c(OCC(F)(F)F)ccnc1C[S+]([O-])c1nc2ccccc2[nH]1", "note": "(centres undefined) [Lansoprazole]", "values": [{"measurement": "normalized GFP fluorescence", "setting": "[1]", "result": 0.122}, {"measurement": "normalized DsRed fluorescence", "setting": "[2]", "result": 0.553}]}, {"smiles": "COc1ccccc1OCC(O)CN1CCN(CC(=O)Nc2c(C)cccc2C)CC1", "note": "(centres undefined)", "values": [{"measurement": "normalized GFP fluorescence", "setting": "[1]", "result": 0.863}, {"measurement": "normalized DsRed fluorescence", "setting": "[2]", "result": 0.62}]}, {"smiles": "c1ccc2[nH]c(-c3cscn3)nc2c1", "values": [{"measurement": "normalized GFP fluorescence", "setting": "[1]", "result": 0.302}, {"measurement": "normalized DsRed fluorescence", "setting": "[2]", "result": 0.444}]}, {"smiles": "COc1cc2c(cc1OC)CC(=O)N(CCCN(C)C[C@H]1Cc3cc(OC)c(OC)cc31)CC2", "note": "[Ivabradine HCl (Procoralan)]", "values": [{"measurement": "normalized GFP fluorescence", "setting": "[1]", "result": 0.478}, {"measurement": "normalized DsRed fluorescence", "setting": "[2]", "result": 0.555}]}, {"smiles": "Cc1cc(C(C)(C)C)cc(C)c1CC1=NCCN1", "values": [{"measurement": "normalized GFP fluorescence", "setting": "[1]", "result": 0.345}, {"measurement": "normalized DsRed fluorescence", "setting": "[2]", "result": 0.52}]}, {"smiles": "O=C(CCCN1CCC(O)(c2ccc(Br)cc2)CC1)c1ccc(F)cc1", "values": [{"measurement": "normalized GFP fluorescence", "setting": "[1]", "result": 0.243}, {"measurement": "normalized DsRed fluorescence", "setting": "[2]", "result": 1.21}]}, {"smiles": "CCN(CC)Cc1cc(Nc2ccnc3cc(Cl)ccc23)ccc1O", "values": [{"measurement": "normalized GFP fluorescence", "setting": "[1]", "result": 0.205}, {"measurement": "normalized DsRed fluorescence", "setting": "[2]", "result": 0.684}]}, {"smiles": "CN1CCOC(c2ccccc2)c2ccccc2C1", "note": "(centres undefined)", "values": [{"measurement": "normalized GFP fluorescence", "setting": "[1]", "result": 0.242}, {"measurement": "normalized DsRed fluorescence", "setting": "[2]", "result": 0.81}]}, {"smiles": "NC[C@H](O)c1ccc(O)c(O)c1", "values": [{"measurement": "normalized GFP fluorescence", "setting": "[1]", "result": 0.502}, {"measurement": "normalized DsRed fluorescence", "setting": "[2]", "result": 1.06}]}, {"smiles": "C[N+](C)(C)CCOC(N)=O", "values": [{"measurement": "normalized GFP fluorescence", "setting": "[1]", "result": 0.245}, {"measurement": "normalized DsRed fluorescence", "setting": "[2]", "result": 0.816}]}, {"smiles": "CC(C)NCC(O)COc1cccc2[nH]ccc12", "note": "(centres undefined)", "values": [{"measurement": "normalized GFP fluorescence", "setting": "[1]", "result": 0.242}, {"measurement": "normalized DsRed fluorescence", "setting": "[2]", "result": 1.01}]}, {"smiles": "COc1cc(NS(=O)(=O)c2ccc(N)cc2)nc(OC)n1", "values": [{"measurement": "normalized GFP fluorescence", "setting": "[1]", "result": 0.338}, {"measurement": "normalized DsRed fluorescence", "setting": "[2]", "result": 1.32}]}, {"smiles": "CC(C[N+](C)(C)C)OC(N)=O", "note": "(centres undefined)", "values": [{"measurement": "normalized GFP fluorescence", "setting": "[1]", "result": 0.554}, {"measurement": "normalized DsRed fluorescence", "setting": "[2]", "result": 0.879}]}, {"smiles": "Cc1cnc(NC(=O)C2=C(O)c3ccccc3S(=O)(=O)N2C)s1", "values": [{"measurement": "normalized GFP fluorescence", "setting": "[1]", "result": 0.204}, {"measurement": "normalized DsRed fluorescence", "setting": "[2]", "result": 0.469}]}, {"smiles": "C[C@]12CCC(=O)C=C1CC[C@@H]1[C@@H]2[C@@H](O)C[C@@]2(C)[C@H]1CC[C@]2(O)C(=O)CO", "values": [{"measurement": "normalized GFP fluorescence", "setting": "[1]", "result": 0.268}, {"measurement": "normalized DsRed fluorescence", "setting": "[2]", "result": 0.562}]}, {"smiles": "CN(C)CCN(Cc1cccs1)c1ccccn1", "values": [{"measurement": "normalized GFP fluorescence", "setting": "[1]", "result": 0.185}, {"measurement": "normalized DsRed fluorescence", "setting": "[2]", "result": 0.778}]}]}
